Measured values taken from PubChem BioAssay (NCI).
This is part of a sample that, as a whole, favours compounds with a hit. Of some 83,000 tested, about 20% had one in any assay.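 Results are percent growth after 48 hours of single-concentration exposure. 100 means growth as in untreated cells, lower positive values show inhibition; negative values down to -100 show cell death.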 Unmarked numbers belong to inactive results. Activity calls are given as the source filed them. The calls were made as follows: active = growth percent below 10; inactive = the rest.

Test system: U251 CNS
Experiment: NCI-60 one-dose screen, 48 h (100 = growth as untreated, 0 = no growth, -100 = all killed)
Settings: 10 µM unless noted

SMILES	growth
O=C(N=c1n(-c2ccccc2)nc2n1CCN2C1=NCCN1C(=O)c1ccc(Cl)cc1)c1ccc(Cl)cc1	72.8%
CC1=CC[C@@H]2C(C)(C)[C@@H](O)CC[C@@]2(C)[C@@H]1COc1ccc2ccc(=O)oc2c1	67.9%
CSc1nc2sc3cc(Cl)c(Cl)cc3n2c(=N)c1C#N	105%
COc1ccc(C(=O)CCC(=O)O)cc1	83.1%
O=C(CCNCc1ccccc1)c1ccccc1	101%
NC(=O)CC1C=CCC1 (centres undefined)	85.5%
CCNc1cc2c(cc1Br)-c1ccccc1C2=O	96.3%
O=C(O)c1cn(C2CC2)c2cc(N3CCN(Cc4c(O)ccc5ccccc45)CC3)c(F)cc2c1=O	37.5%
CCOC(=O)COc1ccc2c(c1)O/C(=C\c1ccc(O)cc1)C2=O	107%
Nc1cc(NN=C(c2ccc(O)cc2)c2ccc(O)cc2)c([N+](=O)[O-])cc1[N+](=O)[O-]	4.49% (active)
CCCCCCNC(=O)Nc1ncnc2c1ncn2-c1ccccc1	94.8%
C[C@]12CCc3c(ccc4cc(O)ccc34)[C@@H]1CC[C@H]2O	101%
Nc1nc(Nc2ccccc2)c2ncn(Cc3ccc4c(c3)OCO4)c2n1	49.5%
COc1ccc(OC)c(NC=O)c1	88.2%
Fc1cc2[nH]ncc2c2c3c(c(-c4cn[nH]c4)nc12)CCCC3	-1.45% (active)
CCN(CC)CCCCCCNc1cccc2cc(Br)cnc12	81.2%
O=C(CSc1nc2ccc([N+](=O)[O-])cc2[nH]1)Nc1cccc(Cl)c1	13.6%
CCN(CC)CCCOc1ccc2c(c1)O/C(=C\c1cccc(OC)c1)C2=O	76.7%
CC1(C)C(=O)/C(=C\c2ccco2)C[C@]2(C)[C@H]3CC=C4[C@@H]5C[C@](C)(C(=O)O)CC[C@]5(C)CC[C@@]4(C)[C@]3(C)CC[C@@H]12	-80.8% [100 µM] (active)
C=C(C)[C@@H]1CC[C@]2(C(=O)NCCCCCCN(CCCN)CCCN)CC[C@]3(C)[C@H](CC[C@@H]4[C@@]5(C)CC[C@H](OCCCN)C(C)(C)[C@@H]5CC[C@]43C)[C@@H]12	-39.4% [100 µM] (active)
C=C(C)[C@@H]1CC[C@]2(COC(=O)c3ccccc3C(=O)O)CC[C@]3(C)[C@H](CC[C@@H]4[C@@]5(C)CC[C@H](OC(=O)c6ccccc6C(=O)O)C(C)(C)[C@@H]5CC[C@]43C)[C@@H]12	4.32% [100 µM] (active)
COc1ccc2c(c1)c(-c1noc(-c3cn(C)c4ncc(F)cc34)n1)cn2C	76.6%
c1ccc(-c2nnc(-c3c[nH]c4ncccc34)s2)cc1	93.2%
O=C1COCCN1c1ccc(NCc2cn(Cc3ccc(F)cc3)c3ccccc23)cc1	55.9%
CC(=O)Nc1ccc2nc3ccc(NC(C)=O)cc3[n+](-c3ccccc3)c2c1	109%
CCCCNC(=O)NS(=O)(=O)Cc1ccccc1	96.4%

Test system: PC-3 prostate
Experiment: as above
Settings: 10 µM unless noted

SMILES	growth
NC1=NC(=O)NC1(c1ccccc1)c1ccccc1	94.3%
N#C/C(C(=O)c1ccccc1)=C1/C(=O)Nc2ccccc21	97.6%
CN(Cc1cccc(C(F)(F)F)c1)C(=O)[C@@H](CC(=O)N1CCC(N2CCCCC2)CC1)N1C(=O)[C@@H](N2C(=O)OC[C@@H]2c2ccccc2)[C@H]1/C=C/c1ccccc1	67.1%
CCOc1ccc(S(=O)(=O)Nc2ccc3c(c2)N(S(=O)(=O)CC)CCC3)cc1	73.1%
CCOC(=O)C(=Cc1ccccc1[N+](=O)[O-])C(=O)OCC	47%
COc1cc(/C=C/C(=O)/C=C/c2ccc(-n3ccnc3C)cc2)ccc1O	74.2%
CCOC(=O)CC(c1ccccc1)C(C#N)c1ccccc1 (centres undefined)	89.5%
Cc1ccc(C2=C/C(=C/c3ccc(Br)cc3)C(=O)N2CCc2ccc(S(N)(=O)=O)cc2)cc1	88%
Cc1ccc(NC(=O)N[C@@H](Cc2cc(F)cc(F)c2)C(=O)N[C@@H]2C(=O)N3CCC[C@H]3C(=O)N3CCCC[C@H]3C(=O)N[C@@H](C)C(=O)N3C[C@H](C)C[C@H]3C(=O)O[C@H]2C)cc1	16.1%
C=C(C)[C@@H]1CC[C@]2(C)[C@H](CC[C@@H]3[C@@H]([C@@](C)(O)CCC=C(C)C)CC[C@]32C)[C@@]1(C)CCC(=O)O	5.99% [100 µM] (active)
C=CCCCCCCCCC(=O)OC(C)C	99.7%
O=C1Nc2ccccc2/C1=C/C(=O)c1ccc(N2CCCCC2)cc1	52.7%
O=C(N=c1n(-c2ccccc2)nc2n1CCN2C1=NCCN1C(=O)c1ccc(Cl)cc1)c1ccc(Cl)cc1	47.5%
CC1=CC[C@@H]2C(C)(C)[C@@H](O)CC[C@@]2(C)[C@@H]1COc1ccc2ccc(=O)oc2c1	30.6%
CSc1nc2sc3cc(Cl)c(Cl)cc3n2c(=N)c1C#N	97.6%
COc1ccc(C(=O)CCC(=O)O)cc1	92.5%
O=C(CCNCc1ccccc1)c1ccccc1	106%
NC(=O)CC1C=CCC1 (centres undefined)	98.7%
CCNc1cc2c(cc1Br)-c1ccccc1C2=O	81.4%

SMILES	growth
O=C(O)c1cn(C2CC2)c2cc(N3CCN(Cc4c(O)ccc5ccccc45)CC3)c(F)cc2c1=O	36.1%
CCOC(=O)COc1ccc2c(c1)O/C(=C\c1ccc(O)cc1)C2=O	112%
Nc1cc(NN=C(c2ccc(O)cc2)c2ccc(O)cc2)c([N+](=O)[O-])cc1[N+](=O)[O-]	64.2%
CCCCCCNC(=O)Nc1ncnc2c1ncn2-c1ccccc1	89.4%
C[C@]12CCc3c(ccc4cc(O)ccc34)[C@@H]1CC[C@H]2O	88.8%
Nc1nc(Nc2ccccc2)c2ncn(Cc3ccc4c(c3)OCO4)c2n1	58.4%
COc1ccc(OC)c(NC=O)c1	105%
Fc1cc2[nH]ncc2c2c3c(c(-c4cn[nH]c4)nc12)CCCC3	7.08% (active)
CCN(CC)CCCCCCNc1cccc2cc(Br)cnc12	54.2%
O=C(CSc1nc2ccc([N+](=O)[O-])cc2[nH]1)Nc1cccc(Cl)c1	11.7%
CCN(CC)CCCOc1ccc2c(c1)O/C(=C\c1cccc(OC)c1)C2=O	94.6%
CC1(C)C(=O)/C(=C\c2ccco2)C[C@]2(C)[C@H]3CC=C4[C@@H]5C[C@](C)(C(=O)O)CC[C@]5(C)CC[C@@]4(C)[C@]3(C)CC[C@@H]12	-32.2% [100 µM] (active)
C=C(C)[C@@H]1CC[C@]2(C(=O)NCCCCCCN(CCCN)CCCN)CC[C@]3(C)[C@H](CC[C@@H]4[C@@]5(C)CC[C@H](OCCCN)C(C)(C)[C@@H]5CC[C@]43C)[C@@H]12	60.9% [100 µM]
C=C(C)[C@@H]1CC[C@]2(COC(=O)c3ccccc3C(=O)O)CC[C@]3(C)[C@H](CC[C@@H]4[C@@]5(C)CC[C@H](OC(=O)c6ccccc6C(=O)O)C(C)(C)[C@@H]5CC[C@]43C)[C@@H]12	16.2% [100 µM]
COc1ccc2c(c1)c(-c1noc(-c3cn(C)c4ncc(F)cc34)n1)cn2C	91.7%
c1ccc(-c2nnc(-c3c[nH]c4ncccc34)s2)cc1	81.6%
O=C1COCCN1c1ccc(NCc2cn(Cc3ccc(F)cc3)c3ccccc23)cc1	93.3%
CC(=O)Nc1ccc2nc3ccc(NC(C)=O)cc3[n+](-c3ccccc3)c2c1	104%
CCCCNC(=O)NS(=O)(=O)Cc1ccccc1	102%
